Source: PubChem BioAssay (several laboratories)
Shown are actives, neighbours in structure and some others; about 4.1% of the full set was active somewhere.
Peg3 prom inh = Peg3 promoter activity inhibition; HeLa PEG-Prom luciferase reporter, luminescence, overnight; inhibition, % at 20 µM; 360,000 compounds, 1.7% hits; AID 588405;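 active means inhibition of at least 50% at 20 µM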
TROY NFkB inh = blocks TROY-dependent signaling in reporter cells | 360,000 compounds, 0.98% hits | inhibition, % at 10 µM | Q293 LMP1-TROYcd NF-kB luciferase reporter, 4 h;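 active means compounds whose plate-normalised and pattern-corrected inhibition of the luciferase reporter signal at the single screening dose is 50% or more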
TRPM1 prom inh = reduces MITF-dependent TRPM1 promoter luciferase signal | 330,000 compounds, 0.83% hits | inhibition, % at 12.5 µM | SK-MEL-5 TRPM1 promoter luciferase, 24 h;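 active means mean inhibition across replicates of 60% or more, whatever share of single replicates reaches that level; inconclusive means some that reach 60%, reason not given; inactive means mean inhibition across replicates below 60%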
EBV LMP1 NFkB = reduces LMP1-driven NF-kappaB luciferase signal | LMP1-induced NF-kappaB luciferase reporter cells, luminescence | inhibition, % at 12.5 µM | 350,000 compounds, 0.69% hits; in the data active means inhibition above about 41%; inconclusive means no clear call, values can overlap the other calls
Shn3 3UTR inh = reduces Shn3 3'UTR luciferase signal in osteoblasts | Clone20 osteoblast Shn3 3'UTR firefly luciferase, 24 h | inhibition, % at 12.5 µM | 360,000 compounds, 0.52% hits | AID 588674;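 active means mean inhibition of at least 75% with every replicate also reaching 75%; inconclusive means mean inhibition at least 75% but some replicate below; inactive means mean inhibition below 75%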
TWEAK Fn14 block = inhibitors of TWEAK-Fn14 interaction signaling | TWEAK-stimulated Fn14 reporter cells, luciferase luminescence, 8 h | inhibition, % at 10 µM | 360,000 compounds, 2% hits | AID 1159606; in the data active means inhibition above about 50%
Large screens that a line does not name were inactive.

Cc1noc(C)c1COc1ccc(C(=O)N2CCC(C(N)=O)CC2)cc1	none
O=C(Nc1ccc2c(c1)Cc1ccccc1-2)c1cccnc1	none
COC(=O)c1c(NC(=S)Nc2ccc(CC(=O)O)cc2)sc(C)c1C	TWEAK Fn14 block 88
Cc1ccc(N=c2oc3cc(O)ccc3cc2C(N)=O)cc1	TWEAK Fn14 block 61.0
CNc1ncnc(Sc2nc(N)nc3nc[nH]c23)c1[N+](=O)[O-]	TRPM1 prom inh 70.6
COc1ccc(CSc2nnc(-c3ccncc3)n2C)cc1F	none
CC(C)/C=C(/C(=O)c1ccc(Cl)cc1Cl)n1cncn1	TWEAK Fn14 block 61
COc1ccccc1N1CCN(C(=O)CCNC(=O)c2ccco2)CC1	none
C[C@@H](NCCCn1ccc(NC(=O)OCc2ccccc2)nc1=O)c1cccc2ccccc12	Peg3 prom inh 71
COc1ccc(C)c2sc(NC(=O)CCS(=O)(=O)c3ccccc3)nc12	Peg3 prom inh 78
CC(C)CCn1c(Sc2nc3ccccc3o2)nc2c1c(=O)[nH]c(=O)n2C	EBV LMP1 NFkB 57, TWEAK Fn14 block 67
CCOc1ccc(-c2cc(C(=O)NCCCn3ccnc3)c3cc(Br)ccc3n2)cc1	Peg3 prom inh 106, TRPM1 prom inh inconclusive
Cc1nnc(NC(=O)CSc2ncnc3scc(-c4ccccc4)c23)s1	none
Cc1ccc(OCCC(=O)NNC(=O)c2ccc(Br)cc2)cc1	none
CN1CCN(c2ncnc3c2cnn3-c2ccc(Cl)cc2)CC1	TROY NFkB inh 80, TWEAK Fn14 block 76
Cc1ccc(NN2C(=O)C=C(c3ccccc3)C2=O)cc1	Peg3 prom inh 85 (no result: TRPM1 prom inh, EBV LMP1 NFkB)
CCSCCc1nnc(NC(=O)Nc2cccc(C(F)(F)F)c2)s1	TROY NFkB inh 63, TRPM1 prom inh 67, TWEAK Fn14 block 64
C[C@@H]1CN([C@@H](C)CO)S(=O)(=O)c2ccc(Br)cc2O[C@H]1CN(C)C(=O)C1CCC1	none (no result: TRPM1 prom inh)
CCN(CC)C(=O)[C@H]1C[C@H](CC(=O)NCC23CC4CC(CC(C4)C2)C3)C(=O)N2CCc3c([nH]c4ccc(Cl)cc34)[C@]12C	Peg3 prom inh 59.5, TWEAK Fn14 block 54.1
c1ccc(CNc2nc(NCc3ccccc3)c3ccccc3n2)cc1	Peg3 prom inh 104, TROY NFkB inh 78
CCOC(=O)c1sc2nc(C)nc(NCc3ccccc3OC)c2c1C	TWEAK Fn14 block 54
NS(=O)(=O)c1ccc(CNC(=O)Cn2nc(C(F)F)cc2C(F)F)cc1	none
O=C(Nc1ccc(Cl)c(S(=O)(=O)N2CCOCC2)c1)c1cc2ccccc2oc1=O	Peg3 prom inh 95
COc1ccc(-c2cc3ccc(OC(C)C(=O)O)cc3oc2=O)cc1 (centres undefined)	none
CCOC(=O)C1=C(CSc2nc3ccccc3s2)NC(=O)NC1c1cc(C)ccc1C (centres undefined)	none
CC1(C)C(=O)N(c2ccccc2)C1c1ccccc1O (centres undefined)	Peg3 prom inh 52
Cc1cc(C(=O)COC(=O)c2ccc(O)cc2)c(C)n1-c1ccccc1F	TROY NFkB inh 84, TWEAK Fn14 block 75
COc1cccc(O)c1CN1CCC(C(=O)Nc2ccc(-c3cccc(C)c3)cc2)CC1	Peg3 prom inh 106
O=C(NC(=S)N1CCN(c2ccccn2)CC1)c1ccco1	EBV LMP1 NFkB 54
COc1cccc2cc(-c3nnc(-c4ccccc4)o3)c(=O)oc12	TROY NFkB inh 70.3, EBV LMP1 NFkB 49.6, TWEAK Fn14 block 73.5
COc1ccc(Cl)cc1NC(=O)CN(C)CC(=O)NCc1cccs1	none (no result: TRPM1 prom inh)
C/C(=N\N=C\c1ccc(N(C)C)cc1)c1cccc([N+](=O)[O-])c1	none
COc1cccc(-c2nn(-c3ccccc3)cc2C(=O)n2nnc3ccccc32)c1	Peg3 prom inh 50.3
COc1cc(NC(=O)c2ccc([N+](=O)[O-])o2)ccc1NC(=O)c1cccs1	Peg3 prom inh 59, TRPM1 prom inh 87
CC12CCC(O)CC1=CCC1C2CCC2(C)C1CCC21CCC(=O)O1 (centres undefined)	none
CC(C(Sc1ccccc1N)c1ccccc1)[N+](=O)[O-] (centres undefined)	TROY NFkB inh 55, TRPM1 prom inh 71
Cc1nc(SCC(=O)c2ccc(F)c(F)c2)[nH]c(=O)c1Oc1ccc(F)cc1	none
N#C/C(=C/c1ccc(CNS(=O)(=O)c2ccccc2)o1)C(N)=O	TWEAK Fn14 block 69
COC1CCN(C(=O)c2ccc3oc(C(C)C)nc3c2)CC1	none
